Measurements from the supplement of paper PMC11732987, “Enantioselective OTUD7B fragment discovery through chemoproteomics screening and high-throughput optimisation” (Communications Chemistry, 2025).

The molecules below were run against USP14 (UniProt P54578) (assay: log2 ratio of Biotin-Ahx-Ub-VS probe labelling (fragment/DMSO); higher = less target engagement (more negative = stronger competition), active = hit call of the paper (q ≤ 0.05, log2 ratio ≤ -1)). Details: compound concentration: 200 uM; treatment time: 3 h.
USP14, sequence (P54578 whole entry, the tested form may be a part): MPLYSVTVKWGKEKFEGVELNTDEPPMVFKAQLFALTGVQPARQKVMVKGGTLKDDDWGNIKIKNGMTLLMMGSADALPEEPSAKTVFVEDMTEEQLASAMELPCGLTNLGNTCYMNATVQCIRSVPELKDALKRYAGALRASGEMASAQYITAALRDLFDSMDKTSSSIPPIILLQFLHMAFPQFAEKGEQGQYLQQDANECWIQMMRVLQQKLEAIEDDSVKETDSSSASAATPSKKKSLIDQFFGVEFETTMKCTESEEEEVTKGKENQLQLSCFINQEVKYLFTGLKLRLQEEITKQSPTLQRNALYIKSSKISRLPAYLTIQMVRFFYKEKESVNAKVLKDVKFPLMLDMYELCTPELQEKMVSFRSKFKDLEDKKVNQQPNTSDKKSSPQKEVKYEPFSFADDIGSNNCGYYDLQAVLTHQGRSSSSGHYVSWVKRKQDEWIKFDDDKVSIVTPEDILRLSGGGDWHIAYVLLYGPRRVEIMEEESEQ
Description: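 Competitive ABPP in HEK293T cell lysate. Lysates were treated with each chloroacetamide fragment at 200 µM for 3 h, then with Biotin-Ahx-Ub-VS (0.5 µM, 1 h), NeutrAvidin-enriched and analysed by diaPASEF LC-MS/MS. Protein LFQ was median-normalised; average log2 ratio is fragment/DMSO from an unpaired t-test (n=3 treated, n=44 DMSO). Hits: q ≤ 0.05, log2 ratio ≤ -1, unique peptides ≥ 2.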

Row | SMILES | log2 ratio of Biotin-Ahx-Ub-VS probe labelling
1 | CN1c2ccccc2C(NC(=O)CCl)CS1(=O)=O (stereo not given) | -0.335 (inactive)
2 | Cl.Cn1nccc1C(NC(=O)CCl)c1ccccc1 (stereo not given) | -0.0812 (inactive)
3 | O=C(CCl)Nc1nnc(CC(F)(F)F)o1 | -0.206 (inactive)
4 | Cc1ccc(-c2nnc(C)[nH]2)c(NC(=O)CCl)c1 | -0.203 (inactive)
5 | CCN(C(=O)CCl)C1CCCCC1 | -0.0238 (inactive)
6 | Cl.O=C(CCl)NCCN1CCc2ccccc21 | -0.483 (inactive)
7 | COCC[C@@H](NC(=O)CCl)c1ccccc1 | 0.0709 (inactive)
8 | Cc1ccc(C)c(NC(=O)CCl)c1 | -0.687 (inactive)
9 | O=C(CCl)Nc1ccc(Cl)c(F)c1 | -0.481 (inactive)
10 | O=C(CCl)NCc1ccc(Cl)cc1 | -0.109 (inactive)
11 | CN(C)S(=O)(=O)c1ccccc1CNC(=O)CCl | 0.0554 (inactive)
12 | Cl.O=C(CCl)N[C@H]1C[C@@H](n2cccn2)C1 | -0.208 (inactive)
13 | Cc1ccc2nnc(CNC(=O)CCl)n2c1 | 0.17 (inactive)
14 | Cc1nc(-c2cccc(NC(=O)CCl)c2)cs1 | -0.378 (inactive)
15 | Cc1cccc(C)c1NC(=O)CCl | -0.289 (inactive)
16 | O=C(CCl)Nc1cc2c(cc1Cl)OCCO2 | 0.233 (inactive)
17 | O=C(CCl)N1CCC(c2ccn[nH]2)C1 (stereo not given) | -0.0963 (inactive)
18 | Cl.O=C(CCl)N1CCn2ncc(O)c2C1 | -0.588 (inactive)
19 | Cc1cccc(N2CCC(NC(=O)CCl)C2=O)c1 (stereo not given) | -0.345 (inactive)
20 | Cc1ccc(CC(CO)CNC(=O)CCl)cc1 (stereo not given) | -0.262 (inactive)

Row | SMILES | log2 ratio of Biotin-Ahx-Ub-VS probe labelling
21 | O=C(CCl)NC1CCOc2ccccc21 (stereo not given) | -0.937 (inactive)
22 | C[C@H]1CN(C(=O)CCl)CCN1C(=O)c1cnn(C)c1.Cl | -0.0358 (inactive)
23 | CNC(=O)C1(NC(=O)CCl)CCCCC1 | -0.0905 (inactive)
24 | NC(=O)C1CCCN(C(=O)CCl)C1 (stereo not given) | -0.153 (inactive)
25 | Cc1ccc(CN(CCO)C(=O)CCl)cc1 | -0.249 (inactive)
26 | O=C(CCl)N1CCCCC12CCOCC2 | -0.559 (inactive)
27 | CC(NC(=O)CCl)c1cccc2ccccc12 (stereo not given) | -0.209 (inactive)
28 | CC1CCc2onc(CNC(=O)CCl)c2C1 (stereo not given) | 0.328 (inactive)
29 | CN(Cc1nc2ccccc2[nH]1)C(=O)CCl.Cl | 0.0145 (inactive)
30 | O=C(CCl)NC1CCS(=O)(=O)c2ccccc21 (stereo not given) | -0.152 (inactive)
31 | O=C(CCl)N1CCN2C(=O)CCC2C1 (stereo not given) | 0.0904 (inactive)
32 | Cc1ccc(CC(NC(=O)CCl)c2ccccn2)cc1.Cl (stereo not given) | -0.0182 (inactive)
33 | Cc1ccc(N(CCC#N)C(=O)CCl)cc1C | -0.623 (inactive)
34 | COc1cccc(CN(C)C(=O)CCl)c1 | -0.252 (inactive)
35 | O=C(CCl)Nc1ccc(N2CCCC2=O)cc1 | -0.139 (inactive)
36 | CC(NC(=O)CCl)c1ccc2[nH]ncc2c1 (stereo not given) | -0.802 (inactive)
37 | COc1ccccc1C(C)NC(=O)CCl (stereo not given) | -0.458 (inactive)
38 | O=C(CCl)N1CCN(C(=O)N2CCCCC2)CC1 | -1.06 (active)
39 | O=C(CN1CCN(C(=O)CCl)CC1)Nc1cccc(F)c1 | -0.0714 (inactive)
40 | Cl.O=C(CCl)N1CCCC(c2ncc[nH]2)C1 (stereo not given) | -0.141 (inactive)
